Experimental findings from PubChem BioAssay (NCATS) are described below.

Each structure is given as a SMILES string. Inconclusive results are not listed. A call without a number means that no potency is given here. The source made the active and inactive calls. The call rests on the fitted dose curve; in most records, active means well fitted cell-killing curve with a large enough effect; inconclusive means small, poorly fitted or top-dose-only effect; inactive means flat fitted curve, though single readings scatter.
Potency means the concentration at half of the fitted maximal effect.

The nature of the test: Cell Viability - LYMP2-020 (AID 986). Further: nearly all actives have a fitted effect of over 55% in size. Particulars: series mostly up to 92.2 µM. From the text:
NIH Chemical Genomics Center [NCGC]
NIH Molecular Libraries Screening Centers Network [MLSCN]
National Institutes of Environmental Health Sciences [NIEHS]
National Toxicology Program [NTP]
We have developed a 1536-well cell-based assay for quantitative high throughput screening (qHTS) against a number of cell lines to determine in vitro cytotoxicity of small molecules. This particular assay uses a human lymphoblastoid cell line (LYMP2-020) purchased from Coriell Institute for Medical Research.
NCGC Assay Protocol Summary:
The CellTiter-Glo luminescent cell viability assay (Promega) is a homogeneous method to measure the number of viable cells in culture. The end point readout of this assay is based on quantitation of intracellular ATP, an indicator of metabolic activity, using the luciferase reaction. Luciferase catalyzes the oxidation of beetle Luciferin to oxyluciferin and light in the presence of ATP. The luminescent signal is proportional to amount of ATP present.
Using the CellTiter-Glo luminescent cell viability assay, the amount of cellular ATP was measured in the lymphoblastoid cell line with complete culture medium following compound treatment for 24 hours. The assay was performed in opaque white Kalypsys 1536-well plates. In the screen, tetraoctylammonium bromide was used as positive control. Library compounds were measured for their ability to cause acute toxicity in the cell line, as reflected by a decrease in intracellular ATP levels, in a concentration-dependent manner. […] AC50 values were determined from concentration-response data modeled with the standard Hill equation.
qHTS protocol for CellTiter Glo lymphoblastoid cellular assay
[Step] [Parameter] [Value] [Description]
1. Reagent; 5 uL; 2500 lymphoblastoid cells/well
2. Time; 5 hr; 37 C incubation
4. Controls; 23 nL; Tetraoctylammonium bromide 6.4pM to 92 uM
5. Time; 24 hr; 37 C incubation
6. Reagent; 5 uL; CellTiter Glo reagent
7. Time; 30 min; Room Temperature
8. Detection; Luminescence; Viewlux plate reader
Keywords: cell viability, cytotoxicity, lymphoblastoid cell line, luminescence, NTPHTS, NTPHTS_NCGC, NIEHS, DSSTox, MLSMR, MLSCN, NIH Roadmap, qHTS, NCGC
Take `C/C(Cl)=C/CCl`: the Potency entry is “inactive”. Next, `NC(=O)c1ccc([N+](=O)[O-])cc1`: “inactive”. Next, `c1ccc(COCc2ccccc2)cc1`: “inactive”. Next, `CC(C)S`: “inactive”. As to `CCCC(=O)OC(=O)CCC`, the Potency entry was “inactive”. Next, `CCCCC(CC)COCCCN` (stereo not given): “inactive”; `CC(C)OCC1CO1` (stereo not given): “inactive”; `CCCCCCCCOc1ccc(C(=O)O)cc1`: “inactive”. Next, `c1ccncc1`: “inactive”; `CCOc1ccc2nc(N)sc2c1`: “inactive”; `C=Cc1cccc(C)c1`: “inactive”. Next, `CCCCCCCC/C=C\CCCCCCCC(=O)N(CCO)CCO`: “inactive”; `Cc1c2ccccc2c(C)c2c1ccc1ccccc12`: “inactive”; `CC(=O)Nc1cccc(C)c1`: “inactive”.

As to `Cc1ccccc1OCC1CO1` (stereo not given), the Potency entry was “inactive”.

`CN(C)c1ccc(Cc2ccc(N(C)C)cc2)cc1`: the Potency entry is “inactive”. Next, `C=CC(C)(O)CCCC(C)CCCC(C)CCCC(C)C` (stereo not given): “inactive”; `Oc1cc2c(cc1O)[C@H]1c3ccc(O)c(O)c3OC[C@@]1(O)C2`: 39.8 µM (active); `Brc1cc(Br)c(Oc2cc(Br)c(Br)cc2Br)cc1Br`: “inactive”. Next, `S=C(NC1CCCCC1)NC1CCCCC1`: “inactive”. Next, `CC(CCC(=O)O)(c1ccc(O)cc1)c1ccc(O)cc1`: “inactive”; `CCCCOC(=O)COc1ccc(Cl)cc1Cl`: “inactive”. Consider `CCCCCCCCC1CO1` (stereo not given), for which the Potency result was “inactive”.

With `Cc1ccc(O)c(N)c1`, the Potency was 50.1 µM (active). Next, `Nc1ccc(-c2ccc(N)c(O)c2)cc1O`: “inactive”; `CCNC(=S)NCC`: “inactive”; `Cc1ccc(S(N)(=O)=O)cc1`: “inactive”. For the molecule `O=C(O)c1ccc([N+](=O)[O-])cc1`, the Potency result was “inactive”.

In the case of `OCC(CO)(CBr)CBr`, the Potency result was “inactive”.

For the molecule `N=C1C=CC(=C(c2ccc(N)cc2)c2ccc(N)cc2)C=C1`, the Potency is 3.98 µM (active). Next, `c1ccc(SCCSc2ccccc2)cc1`: “inactive”; `c1ccc2ncccc2c1`: “inactive”; `Brc1ccc(-c2ccccc2)cc1`: “inactive”. Next, `C=CC1CO1` (stereo not given): “inactive”. Next, `CCOC(=O)C1OC1c1ccccc1` (stereo not given): “inactive”. Regarding `O=c1[nH]ncc2ccccc12`, the Potency entry was “inactive”. Next, `COc1cc(-c2ccc(N=C=O)c(OC)c2)ccc1N=C=O`: “inactive”. `CCCCC(CC)COC(=O)COc1ccc(Cl)cc1Cl` (stereo not given): the Potency result was “inactive”. For the molecule `Cc1cc(=O)oc2cc(O)cc(O)c12`, the Potency entry was “inactive”. Regarding `O=C(Cl)c1ccc([N+](=O)[O-])cc1`, the Potency entry is “inactive”.
